The full list was thinned out, with hits kept by preference.
Sm TGR block: blocks Schistosoma mansoni thioredoxin glutathione reductase; purified TGR, DTNB reduction, TNB absorbance 405 nm; Q962Y6; Potency, µM (series often up to 114 µM), without a hit: at the top dose activity change, negative = inhibition, actives largely listed as inhibitors; 360,000 tested, 3% active; AID 485364; also: potency is read from the fitted curve at half-maximal effect; % is scaled to controls: 0 for no effect and ±100 for the full control effect; nearly all actives have a fitted effect of over 60% in size
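Kinetic colorimetric format: TGR-catalysed, NADPH-driven DTNB reduction monitored via TNB absorbance. Enzyme dispensed at 20 nM; compound exposure 15 min at room temperature before reaction start.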
Cycloheximide cs: counter-screen hit for Shiga toxin inhibitors, cycloheximide | cell reporter, cycloheximide protein synthesis inhibition counterscreen | max response, % | 300,000 tested, 12% active | AID 2314; in the data active = max response mostly above about 13%, no sharp cut-off; inactive = mostly below about 14%; also: read at 38.3 µM for the half of the compounds with a filed dose; 0% is about no effect
Giardia FBPA inh: inhibitors of Giardia lamblia fructose-1,6-bisphosphate aldolase | purified Giardia FBPA | Potency, µM (highest dose often 59.6 µM), inactives show top-dose activity, negative = inhibition, hits mostly inhibitors | 290,000 tested, 0.71% active | AID 2451; also: potency is read from the fitted curve at half-maximal effect; % is scaled to controls: 0 for no effect and ±100 for the full control effect; nearly all actives have a fitted effect of over 55% in size
Target sequence (A8B2U2 whole entry, looked up): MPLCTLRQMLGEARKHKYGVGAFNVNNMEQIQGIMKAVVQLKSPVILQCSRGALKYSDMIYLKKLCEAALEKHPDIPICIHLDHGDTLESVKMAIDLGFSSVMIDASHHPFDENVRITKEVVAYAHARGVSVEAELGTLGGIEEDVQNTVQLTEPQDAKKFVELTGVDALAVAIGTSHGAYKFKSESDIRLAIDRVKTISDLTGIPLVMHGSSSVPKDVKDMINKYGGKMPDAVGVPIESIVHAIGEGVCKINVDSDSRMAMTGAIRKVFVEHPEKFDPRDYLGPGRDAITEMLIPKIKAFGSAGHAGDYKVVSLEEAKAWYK
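Giardia FBPA (40 nM reagent) was preincubated 10 min at RT with compound (up to 57.5 uM final), then substrate plus GAPDH/TPI/NAD/arsenate coupling system with diaphorase/resazurin was added; resorufin fluorescence (525/598 nm) was read after 20 min.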
Tb PYK inh: blocks Trypanosoma brucei pyruvate kinase | Q57TT1 | TbPYK enzyme, Kinase-Glo Plus ATP luminescence, 45 min | Potency, µM (highest dose often 76.8 µM), for the others: at the highest dose activity, negative = inhibition, usual class: inhibitors | 410,000 tested, 0.12% active; also: potency is read from the fitted curve at half-maximal effect; % is scaled to controls: 0 for no effect and ±100 for the full control effect; nearly all actives have a fitted effect of over 50% in size
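Activity of T. brucei pyruvate kinase was followed by Kinase-Glo Plus luminescence after the enzyme reacted 45 min at room temperature with 130 uM ADP (final) and substrate. Test compounds were added before ADP at multiple concentrations.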
LmPK inh: LmPK (Leishmania mexicana) enzyme inhibition | 290,000 tested, 0.37% active | Potency, µM (doses to about 57.5 µM), for the others: at the top dose activity change, negative = inhibition, most hits filed as inhibitors | Q27686 | purified LmPK, Kinase-Glo ATP luminescence, 1 h; also: potency is read from the fitted curve at half-maximal effect; % is scaled to controls: 0 for no effect and ±100 for the full control effect
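Screened at intermediate enzyme activity to detect both inhibitors and activators: LmPK at 0.1 nM, with a 0.5 nM enzyme column as activation reference. PEP 0.5 mM, ADP 0.1 mM; ATP detected by luminescence after 1 h.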
Shiga toxin inh: inhibitors of Shiga toxin in Vero cells | Vero cells, Shiga toxin protein synthesis inhibition reporter | inhibition, % at 38.7 µM | 290,000 tested, 9.2% active | AID 2315; in the data active = inhibition mostly above about 28%, no sharp cut-off; inactive = mostly below about 43%; also: 0% is about no effect
* hit, by the source's call; ? = inconclusive; · = not tested or not shown; [ ] = another dose, or the depositor's remark. Unless noted, calls follow the shape of the dose curve; as a rule, active = well fitted curve in the direction sought with a large enough effect; inconclusive = small, poorly fitted or top-dose-only effect, or another doubt; inactive = no such curve, though single readings can be large; an effect the other way counts as inactive or inconclusive.

SMILES	Sm TGR block	Cycloheximide cs	Giardia FBPA inh	Tb PYK inh	LmPK inh	Shiga toxin inh
O=C(O)CCc1ccc(-c2cccs2)n1CC(=O)Nc1ccccc1C(F)(F)F	?	15	12%	3%	2%	-13
O=C(Nc1ccc(C(=O)O)cc1)/C(=C\c1ccco1)NC(=O)c1ccc(Br)cc1	·	·	·	-22%	·	·
Cc1ccc(Nc2nc(N)c([N+](=O)[O-])c(NCc3ccco3)n2)cc1	0%	34*	0%	-16%	2%	55*
COc1ccc(-c2cc(C(=O)Nc3c(C)n(C)n(-c4ccccc4)c3=O)c3ccccc3n2)cc1	5%	-3	12%	-4%	-4%	4
CCC(c1nnnn1Cc1cccs1)N1CCN(c2nc3ccccc3s2)CC1 (configuration not stated)	33%	-3	9%	-16%	6%	12
CCOC(=O)C1=C(COC(=O)COc2cc(C)ccc2C)NC(=O)NC1C (configuration not stated)	-1%	·	·	-14%	·	·
COc1ccc(/C(O)=C2/C(=O)C(=O)N(CCCN(C)C)C2c2ccc(C)o2)cc1Cl (configuration not stated)	45µM*	8	-19%	·	0%	3
C/C(=N\Nc1ccc(Cl)c(C(=O)O)c1)c1ccccn1	-1%	94*	?	0%	2%	138*
COc1ccc(N2CCCC2)c(NC(=O)c2ccc(Br)o2)c1	45µM*	-1	-3%	-9%	-13%	1
c1ccc(-c2nnc(CN3CCCCC3)o2)cc1	17%	41*	-22%	-4%	-7%	75*
O=[N+]([O-])c1cccc(S(=O)(=O)N/N=C\c2ccc3c(c2)OCO3)c1	1%	43*	?	3%	1%	75*
CC(=O)Nc1ccc(NC(=O)CSc2cn(CC(=O)N3CCOCC3)c3ccccc23)cc1	15%	2	22%	-2%	6%	-7
C/C(=N\NC(=O)c1c(Br)c(C)nn1C)c1cccc(NC(=O)c2ccccc2F)c1	-3%	21*	1%	0%	-1%	66*
Nc1[nH]c(C(=O)c2ccccc2)c(-c2ccccc2C(F)(F)F)c1C(=O)NCc1cccc2ccccc12	·	·	·	6%	·	·
CCN(CC(=O)Nc1ccc(NC(C)=O)cc1)C(=O)C1COc2ccccc2O1 (configuration not stated)	0%	-4	·	-7%	-1%	-12
Cc1ccc(C(=O)Nc2ccc(C(=O)O)cc2)cc1S(=O)(=O)N1CCC(C)CC1	-2%	·	·	-12%	·	·
COc1cc(CO)c(OC)c([N+](=O)[O-])c1	-8%	-2	-3%	2%	0%	17
CN(C)c1ncc2nc(-c3cc(F)cc(F)c3)c(=O)n(Cc3ccc(F)cc3)c2n1	·	·	5%	·	·	·
Cc1cccc(C(=O)Nc2sc(C)c(-c3ccccc3)c2C#N)c1	-2%	41*	-4%	-5%	-3%	59*
O=C(OCC(=O)N1CCOCC1)c1ccc(Br)cc1	1%	20*	12%	4%	0%	60
COc1ccc(C(=O)Nc2sc3c(c2C(=O)O)CC(C)(C)OC3)cc1	-6%	-3	-18%	1%	1%	13
COc1ccccc1/C=C/C=N/NC(=O)c1cccs1	2%	44*	?	5%	-15%	116*
Cc1ccc(NC(=O)C2CCC(CNS(=O)(=O)c3cccc4nsnc34)CC2)c(Cl)c1 (configuration not stated)	-4%	·	·	6%	·	·
O=c1cc(O)c2ccc(O)cc2o1	0%	-3	6%	2%	4%	-6
Cc1nc(NS(=O)(=O)c2ccccc2)sc1NC(=O)OCCN(C)C	32µM*	-2	?	-8%	-6%	7
SMILES	Sm TGR block	Cycloheximide cs	Giardia FBPA inh	Tb PYK inh	LmPK inh	Shiga toxin inh
COc1ccc(-c2nc(CSCC(=O)N3CCN(c4cccc(C)c4)C(C)C3)c(C)o2)cc1OC (configuration not stated)	45µM*	8	-22%	-8%	-1%	-5
Nc1nnc(SC2CC(=O)N(c3ccccc3)C2=O)s1 (configuration not stated)	2.5µM*	-2	-7%	-10%	14%	2
Cc1c(CNCCc2ccccc2Cl)c(C(=O)O)c(C)n1-c1ccccc1	?	17*	6%	-13%	-4%	32
CCN(C(=O)c1cccs1)c1nc(-c2ccc(OC)cc2)cs1	-7%	43*	-9%	-3%	0%	101*
CCN(CC(=O)NCc1cccs1)C(=O)c1ccc([N+](=O)[O-])o1	45µM*	·	·	1%	·	·
O=C1CC(Sc2nnc(-c3ccccc3O)o2)C(=O)N1c1ccccc1 (configuration not stated)	4µM*	2	2%	-8%	-3%	51
N#Cc1cc2c(nc1SCc1nc3ccccc3[nH]1)CCC2	-5%	44*	-4%	·	-18%	22
Cc1ccc2oc(C(=O)N(C)Cc3cnccn3)c(C)c2c1	8%	35*	3%	-1%	3%	120*
Cc1ccc(-c2nc(CS(=O)CC(=O)NCc3ccc(Cl)cc3)c(C)o2)cc1 (configuration not stated)	?	-4	3%	-3%	16%	-14
COc1ccc(NC(=O)c2cc(OCCCN(C)C)nn2Cc2ccccc2)cc1	·	8	-2%	·	·	0
CCC(C(=O)OC)n1nnc2sc(-c3ccccc3)cc2c1=O (configuration not stated)	0%	·	·	-2%	·	·
O=C(Nc1ccc(NC(=O)c2ccccn2)cc1)C(=O)Nc1ccc2c(c1)OCCO2	24%	8	16%	-6%	-11%	62
O=C(O)COc1ccc2ccccc2c1	·	-7	-1%	·	·	-4
CC[C@]12C(=O)N(C)C[C@H]([C@@H]3C(=O)N(C)C(=O)[C@@H]31)N2C(=O)c1ccc(F)cc1	·	·	·	-2%	·	·
Nc1nnc(CSc2ccc(Cl)cc2)s1	-4%	50*	2%	-5%	1%	42
CC(C)(C)c1cc(N2CCOCC2)n2ncc(-c3ccc(Cl)cc3)c2n1	25%	31*	-2%	2%	4%	24
COc1ccc(Br)cc1CNC(=O)CCCn1c(=O)c2cccn2c2cccnc21	-7%	·	·	-6%	·	·
Nc1ccccc1SCc1ccccc1Cl	24%	25*	-10%	-11%	9%	56*
O=C(O)c1ccccc1Cc1ccccc1	·	-2	8%	·	·	-5
CCCOC1(NC(=O)c2ccccc2)C(C)=CC(=O)C=C1C	22µM*	-2	-5%	-11%	-5%	-5
O=C(/C=C/c1ccc([N+](=O)[O-])cc1)Nc1cccnc1	5%	43*	-2%	-7%	-20%	112*
Cc1cccc(NC(=S)NNC(=O)c2ccccc2OC(F)F)c1	-4%	9	?	-28%	4%	15
O=C(O)c1cc2ccccc2c(Cc2cc3ccccc3c(C(=O)O)c2O)c1O (tested in a mixture with another compound)	·	·	-4%[21.7 µM]	·	·	·
Cc1ccccc1NC(=O)Cn1c(=O)n(Cc2ccc3c(c2)OCO3)c(=O)c2ccc(C(=O)NC3CCCCC3)cc21	0%	·	·	0%	·	·
